Source: PubChem BioAssay (EPA / NIEHS)
Where “and” joins values, the source holds several entries; their conditions need not be identical. Identical values can stand only once. Inconclusive results are not listed. Calls of active or inactive are those of the source. How the source made its calls, unless noted: active means hit-call score of the fitted dose curve at least 0.9, where 1 is the maximum; inconclusive means response in the unintended direction; inactive means score below 0.9.

Experiments:
[1] = Tanguay_ZF_120hpf_SOMI_legacy: (Legacy) Oregon State University Tanguay Lab 120 Hour Post-fertilization zebrafish Assay for Somite Malformation (AID 2283647)
How it was run: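 Dechorionated Tropical 5D wild-type zebrafish embryos, one per well from 6 hpf, statically exposed at 28C to 120 hpf in 0.64% DMSO; somite malformation scored present/absent by brightfield; trimethyltin 5 uM positive control; dead embryos not scored.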

[2] = Tanguay_ZF_120hpf_PFIN_legacy: (Legacy) Oregon State University Tanguay Lab 120 Hour Post-fertilization zebrafish Assay for Pectoral Fin Malformation (AID 2283648);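 further: each larva judged yes or no for fin defect by brightfield with dead larvae skipped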
How it was run: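 5D WT zebrafish; pronase dechorionation 4 hpf; 1 embryo/well at 6 hpf; static exposure to 120 hpf, 28C, sealed, foil-covered; final DMSO 0.64% v/v; 5 uM trimethyltin chloride positive control; fin defect scored yes/no.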

[3] = Tanguay_ZF_120hpf_CFIN_legacy: (Legacy) Oregon State University Tanguay Lab 120 Hour Post-fertilization zebrafish Assay for Caudal Fin Malformation (AID 2283649)
How it was run: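 Dechorionated Tropical 5D wild-type embryos, one per well from 6 hpf, static exposure to 120 hpf at 28C in 0.64% DMSO. Caudal fin malformation scored by brightfield as present/absent; not scored in dead embryos.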

[4] = Tanguay_ZF_120hpf_PIG_legacy: (Legacy) Oregon State University Tanguay Lab 120 Hour Post-fertilization zebrafish Assay for Pigmentation Malformation (AID 2283650)
How it was run: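 Pronase dechorionation at 4 hpf; embryos plated at 6 hpf, one per well; static exposure, sealed and foil-covered, 28C, to 120 hpf; pigmentation read by brightfield, binary; DMSO 0.64% baseline, 5uM trimethyltin chloride positive control.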

[5] = Tanguay_ZF_120hpf_CIRC_legacy: (Legacy) Oregon State University Tanguay Lab 120 Hour Post-fertilization zebrafish Assay for Circulatory Malformation (AID 2283651)
How it was run: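 Dechorionated wild-type 5D zebrafish embryos, one per well, statically exposed from 6 to 120 hpf at 28C with 0.64% DMSO; circulatory malformation scored present/absent by brightfield microscopy at 120 hpf, dead embryos excluded.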

[6] = Tanguay_ZF_120hpf_SWIM_legacy: (Legacy) Oregon State University Tanguay Lab 120 Hour Post-fertilization zebrafish Assay for Swim Bladder Malformation (AID 2283654);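 further: swim bladder malformation in each larva scored yes or no under brightfield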
How it was run: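 Embryos lacking chorions were exposed individually and statically to test chemical from 6 to 120 hpf at 28C, with 0.64% DMSO as vehicle. At 120 hpf, swim bladder malformation was recorded as present or absent by brightfield microscopy.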

[7] = Tanguay_ZF_120hpf_TRUN_legacy: (Legacy) Oregon State University Tanguay Lab 120 Hour Post-fertilization zebrafish Assay for Truncated Body (AID 2283655)
How it was run: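 Dechorionated Tropical 5D wild-type embryos placed singly from 6 hpf and statically exposed to 120 hpf at 28C, final DMSO 0.64%. Truncated body scored as present/absent by brightfield; not scored in dead embryos.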

[8] = Tanguay_ZF_120hpf_NC_legacy: (Legacy) Oregon State University Tanguay Lab 120 Hour Post-fertilization zebrafish Assay for Notochord and Tail Malformation (AID 2283656)
How it was run: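 Dechorionated Tropical 5D wild-type zebrafish embryos, one per well from 6 hpf, statically exposed to 120 hpf at 28C in 0.64% DMSO final. Notochord distortion scored present/absent by brightfield; dead embryos excluded.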

[9] = Tanguay_ZF_120hpf_TR_legacy: (Legacy) Oregon State University Tanguay Lab 120 Hour Post-fertilization zebrafish Assay for Touch Response (AID 2283667)
How it was run: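 5D WT embryos; static exposure to 120 hpf, 28C, sealed/dark; DMSO 0.64% v/v final. TR scored present/absent; dead embryos excluded. Pos ctrl 5uM trimethyltin chloride.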

[10] = Tanguay_ZF_120hpf_ActivityScore_legacy: (Legacy) Oregon State University Tanguay Lab 120 Hour Post-fertilization zebrafish Assay Score for Activity (AID 2283742)
How it was run: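 Embryos are staged, enzymatically dechorionated at 4 hpf, placed individually at 6 hpf, then held in test chemical (0.64% DMSO) at 28C until 120 hpf. Mortality and malformations are scored by brightfield, with non-mortality endpoints skipped for dead embryos.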

[11] = target: Tyrosine-protein phosphatase non-receptor type 11 (Homo sapiens) (UniProt Q06124); assay: NVS_ENZ_hPTPN11: NovaScreen (NVS) Enzymatic Assay for human Protein Tyrosine Phosphatase Non-receptor Type 11 (PTPN11) (AID 2283202)
How it was run: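 Recombinant human PTPN11 activity on a fluorescent substrate, with substrate/product separated by electrophoretic mobility shift; read 0.5 h after dosing, loss of signal vs DMSO. Duplicate 25 uM screen, then concentration-response up to 50 uM.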

[12] = CEETOX_H295R_11DCORT: CeeTox H295R High-throughput Steroidogenesis Assay for 11-Deoxycortisol (11DCORT) (AID 2283432; active means hit-call score of the fitted dose curve at least 0.9, where 1 is the maximum; inactive means score below 0.9); conditions: actives raise or lower the signal
How it was run: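 Human adrenal H295R cells were prestimulated with 10 uM forskolin for 48 h, then exposed to test chemical (0.1% DMSO final) for 48 h. Medium 11-deoxycortisol was quantified by MTBE extraction and HPLC-MS/MS; bidirectional fitting relative to DMSO.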

[13] = CEETOX_H295R_CORTIC: CeeTox H295R High-throughput Steroidogenesis Assay for Corticosterone (CORTIC) (AID 2283437; active means hit-call score of the fitted dose curve at least 0.9, where 1 is the maximum; inactive means score below 0.9;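 further: corticosterone secreted into medium quantified by mass spectrometry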); conditions: actives raise or lower the signal
How it was run: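 Corticosterone secreted into medium is measured by reverse-phase HPLC with tandem MS following liquid-liquid extraction. Cells are forskolin-stimulated (10 uM, 48 h) before 48 h test exposure; activity fitted in both directions against DMSO.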

[14] = CEETOX_H295R_CORTISOL: CeeTox H295R High-throughput Steroidogenesis Assay for Cortisol (AID 2283438; active means hit-call score of the fitted dose curve at least 0.9, where 1 is the maximum; inactive means score below 0.9;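 further: cortisol secreted into medium quantified by LC-MS/MS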); conditions: actives raise or lower the signal
How it was run: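 Forskolin-primed H295R cells (10 uM, 48 h) treated 48 h with test chemical in 0.1% DMSO. Cortisol in medium quantified by MTBE extraction and HPLC-MS/MS; bidirectional fit vs DMSO, MTT viability in same wells.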

[15] = CEETOX_H295R_DOC: CeeTox H295R High-throughput Steroidogenesis Assay for DOC (AID 2283439; active means hit-call score of the fitted dose curve at least 0.9, where 1 is the maximum; inactive means score below 0.9); conditions: actives raise or lower the signal
How it was run: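 H295R cells prestimulated 48 h with 10 uM forskolin, then exposed 48 h to test chemical (0.1% DMSO final). Medium 11-deoxycorticosterone measured by HPLC-MS/MS after MTBE extraction; bidirectional fit vs DMSO, viability checked by MTT in same wells.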

[16] = ATG_M_06_XSP2: Attagene TRANS-FACTORIAL Multi-Species (XSP2) HepG2 Assay for M06 Transcription Factor (Internal Marker) (AID 2283811);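 further: internal background marker reporter mRNA measured by RT-PCR and capillary electrophoresis; hits are increases in signal above the DMSO baseline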
How it was run: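 HepG2, multiplexed reporter transfection; 24 h dosing; AR stimulated with 3 nM 6-alpha-fluorotestosterone + 1.5 nM norgestrel; RNA → RT-PCR → 6-FAM primer extension → HpaI → CE. Positive direction vs DMSO.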

[17] = system: turtle Estrogen Receptor (ERa), gene 101933533; assay: ATG_trERa_XSP2: Attagene TRANS-FACTORIAL Multi-Species (XSP2) HepG2 Assay for turtle Estrogen Receptor (ERa) (AID 2283812);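 further: human HepG2 liver cells transiently expressing turtle ERa-Gal4 chimeric receptor; actives raise reporter signal above DMSO so AC50 reflects agonist activity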
How it was run: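 HepG2 cells transiently transfected with GAL4-UAS reporter units expressing turtle ERa-Gal4 chimera. Reporter mRNA measured after 24 h dosing by RT-PCR, fluorescent labelling and capillary electrophoresis; gain of signal fitted versus DMSO.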

[18] = target: Estrogen receptor beta (Homo sapiens) (UniProt Q92731); assay: ATG_hERb_XSP2: Attagene TRANS-FACTORIAL Multi-Species (XSP2) HepG2 Assay for human Estrogen Receptor (ERb) (AID 2283813);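 further: actives raise reporter mRNA above DMSO so AC50 reflects agonist induction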
How it was run: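 HepG2 cells transiently transfected with GAL4-UAS reporter units and chimeric human ERb-Gal4, 24 h exposure. Reporter mRNA quantified by RT-PCR with FAM labelling, HpaI digestion and capillary electrophoresis; gain of signal versus DMSO.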

[19] = target: GAL4 Transcription Factor (Internal Marker), GAL4 (gene 855828) (UniProt P04386); assay: ATG_GAL4_XSP2: Attagene TRANS-FACTORIAL Multi-Species (XSP2) HepG2 Assay for GAL4 Transcription Factor (Internal Marker) (AID 2283814);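 further: GAL4 reporter mRNA background control in MRTU transfected cells not a receptor target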
How it was run: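 HepG2 cells transiently transfected with GAL4-UAS reporter units, stimulated with 3 nM 6-alpha-fluorotestosterone plus 1.5 nM norgestrel, dosed 24 h. Reporter mRNA by RT-PCR/capillary electrophoresis; gain-of-signal fit versus DMSO, background control.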

[20] = target: zebrafish Estrogen Receptor (ER1), esr1 (gene 259252) (UniProt P57717); assay: ATG_zfER1_XSP2: Attagene TRANS-FACTORIAL Multi-Species (XSP2) HepG2 Assay for zebrafish Estrogen Receptor (ER1) (AID 2283816)
How it was run: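 HepG2 cells transiently transfected with a GAL4-UAS reporter and a chimeric zebrafish ER1-Gal4 construct, dosed 24 h. Reporter mRNA quantified by RT-PCR, labelling, HpaI digestion and capillary electrophoresis, relative to DMSO.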

Measured: AC50

Chain of Estrogen receptor beta (Homo sapiens) (Q92731 whole entry, looked up, the tested form may be a part): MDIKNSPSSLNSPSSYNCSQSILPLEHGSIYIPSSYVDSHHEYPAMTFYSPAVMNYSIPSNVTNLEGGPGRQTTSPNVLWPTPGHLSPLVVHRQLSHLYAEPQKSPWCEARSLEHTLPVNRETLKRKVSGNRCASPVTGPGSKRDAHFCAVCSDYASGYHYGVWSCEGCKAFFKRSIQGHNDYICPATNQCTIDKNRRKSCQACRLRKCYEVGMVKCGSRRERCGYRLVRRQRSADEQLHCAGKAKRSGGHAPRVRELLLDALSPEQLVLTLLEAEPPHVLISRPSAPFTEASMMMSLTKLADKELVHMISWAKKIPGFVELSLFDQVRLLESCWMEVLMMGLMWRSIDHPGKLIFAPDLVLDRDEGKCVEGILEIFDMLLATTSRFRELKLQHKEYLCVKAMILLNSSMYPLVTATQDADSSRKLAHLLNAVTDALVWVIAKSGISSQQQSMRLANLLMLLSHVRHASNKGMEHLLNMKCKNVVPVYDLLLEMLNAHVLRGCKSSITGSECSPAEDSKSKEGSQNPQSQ
Chain of zebrafish Estrogen Receptor (ER1), esr1 (gene 259252) (P57717 whole entry, looked up, the tested form may be a part): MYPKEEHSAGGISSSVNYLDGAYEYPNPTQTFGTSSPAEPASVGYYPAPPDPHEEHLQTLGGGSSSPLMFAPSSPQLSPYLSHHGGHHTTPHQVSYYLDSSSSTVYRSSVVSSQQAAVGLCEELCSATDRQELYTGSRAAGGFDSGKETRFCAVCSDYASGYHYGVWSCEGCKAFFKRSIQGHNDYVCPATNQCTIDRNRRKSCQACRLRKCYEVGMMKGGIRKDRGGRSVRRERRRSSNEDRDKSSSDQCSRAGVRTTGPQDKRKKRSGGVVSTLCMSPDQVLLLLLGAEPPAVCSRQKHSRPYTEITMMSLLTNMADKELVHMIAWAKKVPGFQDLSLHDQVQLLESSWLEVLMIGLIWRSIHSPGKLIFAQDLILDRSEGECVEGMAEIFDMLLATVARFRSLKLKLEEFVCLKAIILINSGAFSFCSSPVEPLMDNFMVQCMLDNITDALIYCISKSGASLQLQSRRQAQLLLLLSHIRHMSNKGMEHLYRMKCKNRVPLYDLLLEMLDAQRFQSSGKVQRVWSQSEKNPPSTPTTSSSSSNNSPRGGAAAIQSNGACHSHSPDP
Chain of Tyrosine-protein phosphatase non-receptor type 11 (Homo sapiens) (Q06124 whole entry, looked up): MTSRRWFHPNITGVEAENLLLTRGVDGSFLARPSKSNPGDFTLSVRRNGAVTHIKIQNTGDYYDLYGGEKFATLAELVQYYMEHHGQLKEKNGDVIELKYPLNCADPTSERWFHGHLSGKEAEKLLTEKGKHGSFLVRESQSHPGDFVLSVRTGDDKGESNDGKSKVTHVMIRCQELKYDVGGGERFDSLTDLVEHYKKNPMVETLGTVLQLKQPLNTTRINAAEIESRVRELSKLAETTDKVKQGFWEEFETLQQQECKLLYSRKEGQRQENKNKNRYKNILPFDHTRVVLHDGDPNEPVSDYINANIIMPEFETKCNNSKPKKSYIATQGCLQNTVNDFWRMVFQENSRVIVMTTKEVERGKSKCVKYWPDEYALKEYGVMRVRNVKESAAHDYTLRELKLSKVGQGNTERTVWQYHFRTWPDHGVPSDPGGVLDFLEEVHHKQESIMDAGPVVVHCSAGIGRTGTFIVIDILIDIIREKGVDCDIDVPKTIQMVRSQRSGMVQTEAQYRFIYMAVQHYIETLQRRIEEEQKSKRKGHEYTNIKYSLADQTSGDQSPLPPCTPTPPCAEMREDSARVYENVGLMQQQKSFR
Chain of GAL4 Transcription Factor (Internal Marker), GAL4 (gene 855828) (P04386 whole entry, looked up, the tested form may be a part): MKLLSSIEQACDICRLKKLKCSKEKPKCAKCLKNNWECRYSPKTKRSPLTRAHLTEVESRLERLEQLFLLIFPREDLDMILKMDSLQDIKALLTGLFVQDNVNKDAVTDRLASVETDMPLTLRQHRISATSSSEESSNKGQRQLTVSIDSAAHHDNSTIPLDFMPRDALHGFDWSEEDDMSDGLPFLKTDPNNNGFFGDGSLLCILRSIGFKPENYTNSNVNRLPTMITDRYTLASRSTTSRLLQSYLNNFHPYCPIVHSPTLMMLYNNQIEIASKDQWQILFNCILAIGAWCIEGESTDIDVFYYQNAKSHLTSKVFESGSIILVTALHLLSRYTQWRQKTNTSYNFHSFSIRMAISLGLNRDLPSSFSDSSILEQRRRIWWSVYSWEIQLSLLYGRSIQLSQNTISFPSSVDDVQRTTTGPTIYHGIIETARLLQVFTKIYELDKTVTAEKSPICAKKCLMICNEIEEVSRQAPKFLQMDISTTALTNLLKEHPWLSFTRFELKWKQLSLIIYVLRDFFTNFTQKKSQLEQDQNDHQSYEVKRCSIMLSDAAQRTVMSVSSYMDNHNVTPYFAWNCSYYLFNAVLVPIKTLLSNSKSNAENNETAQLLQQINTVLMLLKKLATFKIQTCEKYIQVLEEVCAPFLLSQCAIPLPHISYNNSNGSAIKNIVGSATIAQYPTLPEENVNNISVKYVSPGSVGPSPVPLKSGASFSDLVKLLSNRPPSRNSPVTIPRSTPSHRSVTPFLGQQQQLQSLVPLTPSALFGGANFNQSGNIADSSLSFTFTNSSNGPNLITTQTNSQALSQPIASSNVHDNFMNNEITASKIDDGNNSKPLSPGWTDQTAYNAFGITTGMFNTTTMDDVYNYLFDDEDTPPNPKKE

CCC(C)=NO
inactive: [1] | [2] | [3] | [4] | [5] | [6] | [7] | [8] | [9] | [10]

Cc1cc(O)cc(C)c1Cl
inactive: [11] | [12] | [13] | [14] | [15] | [16] | [19]
active: [17] 45.8 µM and 16.2 µM | [18] 7.77 µM and 7.9 µM | [20] 76 µM and 29.7 µM
